# Data published in PubChem BioAssay (NCI).
# This is part of a sample that, as a whole, favours compounds with a hit. Of some 83,000 tested, about 20% had one in any assay.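 Method: cells in 96-well plates; compound added at one concentration; 48 h incubation; percent growth measured; values under 10 scored active.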 Unmarked numbers belong to inactive results. The source made the active and inactive calls.
# Tested on: OVCAR-8 ovarian
# Assay: NCI-60 one-dose screen, 48 h (100 = growth as untreated, 0 = no growth, -100 = all killed)
# Details: 10 µM unless noted
# Description: Growth inhibition of the OVCAR-8 human tumor cell line is measured as a screen for anti-cancer activity. Cells are grown in 96 well plates and exposed to the test compound for 48 hours. Compounds are tested at a single concentration, which is 10^-5 M for most compounds. The reported endpoint is percent growth (GI% or GIPRCNT), where numbers from 0 - 100% represent growth inhibition, and numbers from -100% - 0 represent cell death. For example, a value of 40 represents 60% growth inhibition. A value of 0 means no net growth occurred over the course of the experiment. A value of -40 indicates 40% of cells at the beginning of the experiment died by the end of the experiment. A value of -100 means all cells are dead at the end of the experiment.
# NCI-60 Human Tumor Cell Lines Screen was performed using the standard one-dose NCI protocol, which is described in more detail at https://dtp.cancer.gov/discovery_development/nci-60/default.htm.
# Compounds with GIPRCNT values below 10 were considered active. Activity score was based on GIPRCNT using the following formula: […]
# Score is 0 for GIPRCNT values of 100 or above, 50 for GIPRCNT values of 0, and 100 for GIPRCNT values of -100.
row,SMILES,growth
1,COc1ccc2c(c1)c(-c1nonc1-c1c[nH]c3ccc(Br)cc13)cn2C,48.2%
2,CCCCCCOC(=O)CC1=C(C)/C(=C/c2[nH]c(-c3ccc[nH]3)cc2OC)N=C1C,-55.1% (active)
3,CC[C@H](C)[C@H](NC(=O)[C@H](CCCNC(=N)N)NC(=O)[C@H](Cc1c[nH]c2ccccc12)NC(=O)[C@@H](NC(=O)[C@H](CCCCN)NC(=O)[C@H](CCCCN)NC(=O)[C@@H](NC(=O)[C@@H](NC(=O)[C@@H](NC(=O)[C@H](CCCCN)NC(=O)[C@H](Cc1ccccc1)NC(=O)[C@H](CCCCN)NC(=O)[C@H](CCCCN)NC(=O)[C@H](Cc1ccccc1)NC(=O)[C@@H](NC(=O)[C@@H](N)CCCCN)[C@@H](C)CC)[C@@H](C)O)[C@@H](C)CC)[C@@H](C)CC)C(C)C)C(=O)N[C@@H](Cc1ccccc1)C(=O)NCC(=O)N[C@@H](CCCNC(=N)N)C(=O)N[C@@H](Cc1ccccc1)C(N)=O,0.804% (active)
4,Nc1c(C(=O)Nc2cccc3ncccc23)sc2nc3c(cc12)C(=O)CCC3,78.9%
5,Cc1nc2sc(C(=O)Nc3cccc(Cl)c3)c(N)c2cc1C(O)c1ccccc1 (stereo not given),19%
6,CN(Cc1cnc2nc(N)nc(N)c2n1)c1c(Cl)cc(C(=O)NC(CCC(=O)O)C(=O)O)cc1Cl (stereo not given),17.8%
7,CC1=C(C(=O)n2c3ccccc3c3ccccc32)C(c2cccc([N+](=O)[O-])c2)C(C(=O)n2c3ccccc3c3ccccc32)=C(C)N1,99.4%
8,Cc1ccc2[nH]c(=O)c3c(c2c1)OC(N)=C(C#N)C31C(=O)c2cccc3cccc1c23 (stereo not given),103%
9,CC(C)c1ccc(-n2c(=S)[nH]c3sc4c(c3c2=O)CCC(=O)C4)cc1,49.9%
10,CN1CCN(Cc2ccc(NC(=O)c3cncc(C#Cc4cncc5[nH]ncc45)c3)cc2C(F)(F)F)CC1,18.2%
11,COc1ccc2nc3cc(Cl)ccc3c(NCCN)c2c1,-33.5% (active)
12,O=C1/C(=C/c2ccccc2[N+](=O)[O-])COc2ccc(O)cc21,6.3% (active)
13,C[C@@H](CO)[C@@H]1CC[C@]2(C(=O)N3CCN(C)CC3)CC[C@]3(C)[C@H](CC[C@@H]4[C@@]5(C)CC[C@H](O)C(C)(C)[C@@H]5CC[C@]43C)[C@@H]12,80.3%
14,CC1(C)CC[C@]2(C(=O)N3CCOCC3)CC[C@]3(C)C(=CC[C@@H]4[C@@]5(C)C/C(=C/c6ccncc6)C(=O)C(C)(C)[C@@H]5CC[C@]43C)[C@@H]2C1,34%
15,COc1cc2cc(Oc3ccc(NC(=O)Nc4ccccc4)cc3)c(C)nc2cc1OCCN1CCCCC1,46.5%
16,O=S(=O)(c1ccccc1)N1CCCN(c2nc(-c3ccccc3)nc3nc(-c4ccccc4)oc23)CC1,104%
17,COc1cc(C(=O)C(=O)c2cc(OC)c(O)c(OC)c2)cc(OC)c1O,102%
18,Cc1cc2oc(=O)cc(CP(=O)(O)O)c2cc1O,99.5%
19,C=C(C)[C@@H]1CC[C@]2(CO)CC[C@]3(C)[C@H](CC[C@@H]4[C@@]5(C)CCC(NCCc6ccc(O)cc6)C(C)(C)[C@@H]5CC[C@]43C)[C@@H]12 (stereo not given in full),-79.4% (active)
20,COc1ccc2nc3ccccc3c(NCc3ccccc3)c2c1,28.2%

row,SMILES,growth
1,CC(=O)N/C(=C1/OC(C(O)C(O)C(O)CO)CN1C)[P+](c1ccccc1)(c1ccccc1)c1ccccc1 (stereo not given),102%
2,O[C@@H](c1cc(C(F)(F)F)nc2c(C(F)(F)F)cccc12)[C@H]1CCCCN1,76.7%
3,COCCCOc1cc(C[C@@H](C[C@H](N)[C@@H](O)C[C@H](C(=O)NCC(C)(C)C(N)=O)C(C)C)C(C)C)ccc1OC,105%
4,O=C1/C(=C/c2ccc(C(F)(F)F)cc2)COc2ccc(O)cc21,76.4%
5,CC1=CCC[C@@H]2C1(C)CC[C@H](C)[C@@]2(C)CC1=CC(=O)C(SC(C)(C)C)=CC1=O (stereo not given in full),91.8%
6,CCc1cccc(Sc2cc(C(=O)N3Cc4ccc(OCCN(C)C)cc4C3)ccc2O)c1,24.1%
7,CC1(C)CC2=C3C=C[C@@H]4[C@@]5(C)CC[C@H](O)C(C)(C)[C@@H]5CC[C@@]4(C)[C@]3(C)CC[C@@]2(C(=O)O)CC1=O,62.6%
8,CCCCn1sc(=O)n(Cc2ccc(CNC(=O)OCc3ccc4c(Br)cc(Br)c(O)c4n3)cc2)c1=O,13.7%
9,CCOC(=O)Cn1c(=O)c2c3ccccc3n(C)c2n2nnc(-c3ccccc3)c12,113%
10,CC[C@H](CC[C@@H](C)[C@H]1CC[C@H]2[C@@H]3CC[C@@H]4CC(=O)/C(=C\c5ccncc5)C[C@]4(C)[C@H]3CC[C@]12C)C(C)C,100%
11,C/C(C=O)=C\c1ccc2c(c1)OCO2,106%
12,O=C1Nc2ccccc2/C1=C/c1cn(C[C@@H](O)Cn2c3ccccc3c(=O)c3ccccc32)c2ccccc12,68.5%
13,O=C(Cn1cc(CN2C(=O)c3ccccc3S2(=O)=O)nn1)Nc1cccc(Cl)c1,113%
14,CN(C)c1ccc(/C=C/C(=O)c2ccccc2)cc1,93.1%
15,Cc1cscc(C)c1=S,83.3%
16,C(/C=C/c1ccccc1)=Nc1ccc(CCc2ccc(N=C/C=C/c3ccccc3)cc2)cc1,83.5%
17,CCNCc1ccc(O)c2ncccc12,23%
18,O=C(N=Nc1c(O)[nH]c2ccccc12)Nc1ccc(Cl)cc1,102%
19,C=CCn1c(SCC(=O)Nc2ccc(C(=O)/C=C/c3ccc(OC)cc3)cc2)nnc1-c1ccccc1,101%
20,CC1=NN(c2ccc(Cl)cc2)CC1(C)N=O (stereo not given),88.2%
